This is an account of results in PubChem BioAssay (NCI).

Structures are written as SMILES. The panel holds about 83,000 compounds, 20% with a hit somewhere; the sample as a whole holds those more often.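 Step 1: grow cells in 96-well plates. Step 2: add test compound at a single concentration. Step 3: incubate 48 h. Step 4: record percent growth.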 Unmarked numbers belong to inactive results. Calls of active or inactive are those of the source. Rule for the calls: active = growth percent below 10; inactive = the rest.

Common to all, as to assay: NCI-60 one-dose screen, 48 h (100 = growth as untreated, 0 = no growth, -100 = all killed)
One assay relates to NCI-H23 lung. To be noted: 10 µM unless noted.
For the next assay, the system named is NCI-H226 lung. To be noted: 10 µM unless noted.
The next assay deals with MDA-MB-231 breast. As to conditions: 10 µM unless noted.
The test system of another assay is SF-268 CNS. As to conditions: 10 µM unless noted.
The subject of a further assay is SF-539 CNS. As to conditions: 10 µM unless noted.
The next assay deals with HCT-15 colon. To be noted: 10 µM.
In a further assay the test system is HT29 colon. To be noted: 10 µM unless noted.
The subject of the next assay is SNB-75 CNS. To be noted: 10 µM unless noted.
In another assay the test system is PC-3 prostate. As to conditions: 10 µM unless noted.
The next assay relates to SK-MEL-5 melanoma. As to conditions: 10 µM unless noted.
In a further assay the test system is UACC-62 melanoma. To be noted: 10 µM unless noted.
In another assay the test system is SK-MEL-28 melanoma. To be noted: 10 µM unless noted.
Another assay has as its system SN12C renal. To be noted: 10 µM unless noted.
In a further assay the test system is ACHN renal. To be noted: 10 µM unless noted.
Another assay deals with OVCAR-8 ovarian. To be noted: 10 µM unless noted.
The next assay deals with OVCAR-3 ovarian. As to conditions: 10 µM unless noted.
In the next assay the test system is NCI/ADR-RES ovarian. To be noted: 10 µM unless noted.
A further assay deals with MDA-MB-435 melanoma. As to conditions: 10 µM unless noted.
In a further assay the test system is MCF7 breast. To be noted: 10 µM unless noted.
The next assay deals with KM12 colon. To be noted: 10 µM unless noted.

With `FC(F)=C(F)c1ccccc1`, the growth in the assay on NCI-H23 lung is 103%; with NCI-H226 lung, 113%; with MDA-MB-231 breast, 115%; in the assay with SF-268 CNS, 111%; with SF-539 CNS, 103%; in the assay with HCT-15 colon, 107%. Also, the growth was 104% in the assay on HT29 colon; 88.8% with SNB-75 CNS; 104% in the assay on PC-3 prostate; 105% in the assay with SK-MEL-5 melanoma; 107% with UACC-62 melanoma; 102% in the assay on SK-MEL-28 melanoma. Besides, the growth with SN12C renal is 112%; in the assay with ACHN renal it was 110%; in the assay with OVCAR-8 ovarian it was 104%; with OVCAR-3 ovarian, 114%; in the assay with NCI/ADR-RES ovarian, 106%; in the assay on MDA-MB-435 melanoma, 104%. Moreover, the growth in the assay on MCF7 breast was 96.9%; in the assay with KM12 colon it was 102%.
Turning to `CC12CCC(=O)C=C1C(O)CC1C2CCC2(C)C(O)CCC12` (stereo unspecified), the growth is 100% with NCI-H23 lung; 94.7% in the assay on NCI-H226 lung; 114% in the assay on MDA-MB-231 breast; 98% with SF-268 CNS; 98.7% in the assay on SF-539 CNS; 106% in the assay on HCT-15 colon. The growth in the assay with HT29 colon was 108%; in the assay with SNB-75 CNS, 94.5%; in the assay on PC-3 prostate it was 95%; in the assay with SK-MEL-5 melanoma, 98.6%; in the assay on UACC-62 melanoma, 99.5%; with SK-MEL-28 melanoma, 115%. For the same compound, the growth is 105% in the assay with SN12C renal; 117% with ACHN renal; 105% with OVCAR-8 ovarian; 103% in the assay with OVCAR-3 ovarian; 108% in the assay with NCI/ADR-RES ovarian; 112% in the assay on MDA-MB-435 melanoma. Moreover, the growth in the assay on MCF7 breast is 97.1%; in the assay on KM12 colon, 98.8%.
Consider `NC(Cc1ccc2c(c1)OCO2)c1ccc2c(c1)OCO2` (stereo unspecified), for which the growth in the assay on NCI-H23 lung is 105%; in the assay with NCI-H226 lung, 105%; in the assay on MDA-MB-231 breast, 107%; in the assay on SF-268 CNS, 103%; in the assay on SF-539 CNS it was 114%; with HCT-15 colon, 115%. Besides, the growth in the assay on HT29 colon is 102%; in the assay with SNB-75 CNS it was 75.4%; with PC-3 prostate, 93.4%; in the assay on SK-MEL-5 melanoma it was 103%; in the assay on UACC-62 melanoma it was 92.6%; in the assay on SK-MEL-28 melanoma, 101%. The growth with SN12C renal was 94%; in the assay on ACHN renal, 108%; in the assay on OVCAR-8 ovarian it was 102%; with OVCAR-3 ovarian, 120%; with NCI/ADR-RES ovarian it was 107%; in the assay on MCF7 breast it was 89.2%. Moreover, the growth in the assay with KM12 colon was 109%.
With `CC1(C)N=C(N)N=C(N)N1c1ccc(OCCCCNC(=O)c2ccc(S(=O)(=O)F)cc2)c(Cl)c1`, the growth in the assay on NCI-H23 lung was 68.1%; in the assay with NCI-H226 lung, 117%; in the assay on MDA-MB-231 breast, 105%; in the assay on SF-268 CNS, 40.7%; with SF-539 CNS it was 64.9%; in the assay with HCT-15 colon, 94.9%. Besides, the growth with HT29 colon is 27.6%; with SNB-75 CNS, 87.7%; in the assay with PC-3 prostate, 23.4%; in the assay with SK-MEL-5 melanoma, 51.4%; with UACC-62 melanoma it was 44.1%; in the assay on SK-MEL-28 melanoma, 96%. Also, the growth in the assay on SN12C renal was 44.7%; with ACHN renal, 96.9%; in the assay on OVCAR-8 ovarian it was 32.7%; in the assay on OVCAR-3 ovarian, 119%; in the assay on NCI/ADR-RES ovarian, 109%; in the assay with MDA-MB-435 melanoma, 30.6%. In addition, the growth in the assay on MCF7 breast was 34.7%; in the assay with KM12 colon, 66.5%.
As to `OB([O][Hg][c]1ccccc1)[O][Hg][c]1ccccc1`, the growth in the assay with NCI-H23 lung was -56.2% (active); in the assay with NCI-H226 lung, 54.9%; with MDA-MB-231 breast, -69.8% (active); in the assay with SF-268 CNS, -51.2% (active); in the assay on SF-539 CNS, -87.7% (active); with HCT-15 colon, -70.3% (active). Also, the growth in the assay with HT29 colon was -55.8% (active); in the assay on SNB-75 CNS, -56% (active); in the assay on PC-3 prostate, -60.4% (active); in the assay with SK-MEL-5 melanoma, -96.7% (active); in the assay with UACC-62 melanoma it was -99.1% (active); in the assay on SK-MEL-28 melanoma it was -83.2% (active). In addition, the growth with SN12C renal was -99.6% (active); in the assay on ACHN renal, -95.6% (active); with OVCAR-8 ovarian, -97.1% (active); in the assay on OVCAR-3 ovarian it was -89.6% (active); with NCI/ADR-RES ovarian it was -18.2% (active); in the assay on MDA-MB-435 melanoma, -84% (active). In addition, the growth in the assay with MCF7 breast is -39.4% (active); with KM12 colon, 14.7%.
Take `C[CH2][Pb]([CH2]C)([CH2]C)[O]C(=O)COC`: the growth was -2.61% (active) in the assay with NCI-H23 lung; 6.09% (active) in the assay on NCI-H226 lung; 8.7% (active) in the assay on MDA-MB-231 breast; -14.8% (active) in the assay on SF-268 CNS; -41.8% (active) with SF-539 CNS; 8.99% (active) in the assay on HCT-15 colon. The growth with HT29 colon was 0.481% (active); in the assay on SNB-75 CNS, -4.45% (active); with PC-3 prostate, 14.1%; with SK-MEL-5 melanoma, -74.9% (active); in the assay with UACC-62 melanoma it was 19.3%; with SK-MEL-28 melanoma, 18.2%. In addition, the growth is 2.97% (active) with SN12C renal; 12.7% in the assay with ACHN renal; 3.57% (active) with OVCAR-8 ovarian; -3.39% (active) in the assay on OVCAR-3 ovarian; 4.13% (active) in the assay on NCI/ADR-RES ovarian; -12.3% (active) in the assay on MDA-MB-435 melanoma. In addition, the values for the growth with MCF7 breast and in the assay with KM12 colon were 0.034% (active) and 5.08% (active), respectively.
In the case of `O=C(N/N=C/c1ccc(N(CCCl)CCCl)cc1)c1cc(=O)[nH]c(=O)[nH]1`, the growth in the assay with NCI-H23 lung is 79.7%; in the assay with NCI-H226 lung it was 5.48% (active); in the assay with SF-268 CNS it was 95.2%; in the assay with SF-539 CNS, 91.3%; with HCT-15 colon, 97.8%; with HT29 colon it was 101%. Further, the growth is 92.8% in the assay with SNB-75 CNS; 89.2% in the assay with PC-3 prostate; 98.9% in the assay with SK-MEL-5 melanoma; 116% in the assay on SK-MEL-28 melanoma; 94.2% in the assay with ACHN renal; 93.5% in the assay with OVCAR-8 ovarian. In addition, the growth was 115% with OVCAR-3 ovarian; 108% in the assay with NCI/ADR-RES ovarian; 116% in the assay with MDA-MB-435 melanoma; 74.5% in the assay on MCF7 breast; 111% in the assay on KM12 colon.
For `CCCC(C)(C)c1ccc2c(c1)OC(C)(C)[C@@H]1CC=C(C)C[C@@H]21`, the growth in the assay on NCI-H23 lung is 96.1%; with NCI-H226 lung, 98.3%; in the assay on MDA-MB-231 breast it was 108%; in the assay on SF-268 CNS it was 93%; in the assay with SF-539 CNS, 104%; in the assay with HCT-15 colon it was 107%. Moreover, the growth is 102% in the assay with HT29 colon; 88.2% in the assay with SNB-75 CNS; 84.3% in the assay on PC-3 prostate; 102% in the assay with SK-MEL-5 melanoma; 98% with UACC-62 melanoma; 112% in the assay with SK-MEL-28 melanoma. Besides, the growth was 105% with SN12C renal; 105% in the assay on ACHN renal; 97.7% in the assay with OVCAR-8 ovarian; 102% in the assay with OVCAR-3 ovarian; 98.9% in the assay with NCI/ADR-RES ovarian; 105% in the assay on MDA-MB-435 melanoma. Moreover, the growth with MCF7 breast is 93.9%; with KM12 colon, 103%.
